Experimental findings from PubChem BioAssay (NCI) are described below.

Compounds without any hit were thinned out: in the full panel of roughly 79,000, 15% have a hit. Values without a mark were called inactive. Calls of active or inactive are those of the source. Cut-off read from the data, not from the text of the source: active = growth inhibition above about 70%; inactive = the rest. Where a SMILES comes first, the peptide text is derived from it. [ ]: non-standard residue; d: D form. The star is where a group is joined. ONb = O=[N+]([O-])c1ccc(CO*)cc1; AllylGly = C=CC[CH](N)C(=O)O; Boc = CC(C)(C)OC(=O)*

This experiment in a line: NCI Yeast Anticancer Drug Screen. Data for the bub3 strain (AID 167). To be noted: S. cerevisiae bub3 mutant strain, at 50.0 µM, stronger effect = higher value. The essentials: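 In this screen, a yeast mutant lacking normal mitotic checkpoint function is challenged with compound. Relative growth versus vehicle gives the inhibition value.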
For the compound `Cc1cccc2c(N=[N+]=[N-])cc(C(F)(F)F)nc12`, the growth inhibition is 12.7%. Under `COC(C)C(NC(=O)C1CCCN1C)C1OC(SCCOC(=O)c2ccccc2O)C(O)C(O)C1O` (stereo not given) stands 3.45%; under `CC1(C)N(/N=C/c2ccccc2)C(c2ccccc2)C(c2ccccc2)N1/N=C/c1ccccc1` (stereo not given), 2.65%. The result for `CC(C)CSC(SCC(C)C)C(O)C(O)C(O)CO` (stereo not given) reads 10.2%. The result for `N#CC1=C(N)CCC(C#N)(c2ccccc2)C1` (stereo not given) reads 22.8%; that for `O=C1C(=C(c2ccccc2)N2CCCCC2)C(=O)c2ccccc21`, 19.3%; that for `CCCCCCCCCCCCCCCCCCOc1c(Cl)c(Cl)c(Cl)c(Cl)c1Cl`, -7.4%. `O=C1c2c(O)cccc2C(C(=O)CCCC(=O)C2c3cccc(O)c3C(=O)c3c(O)cccc32)c2cccc(O)c21`: the growth inhibition is -15.8%.

Turning to `NNC(=O)C(=O)N/N=C(/CC1(O)C(=O)Nc2ccccc21)c1ccc(Cl)cc1Cl` (stereo not given), the growth inhibition is 0.75%. Under `O=C(O)c1cccc([N+](=O)[O-])c1Nc1cccc(C(F)(F)F)c1` stands 27.1%. The result for `C[N+](C)(C)c1cc(Br)c(O)c(Br)c1` reads 41.2%. The result for `COC(=O)c1cc(C(=O)OC)c(C(=O)OC)cc1C(=O)OC` reads 4.2%. For the compound `CCc1ccccc1NC(=O)C1=C(C)NC(C)=C(C(=O)Nc2ccccc2CC)C1c1cccc([N+](=O)[O-])c1`, the growth inhibition is 36.5%. In the case of `CCCCOC(=O)NC(=O)c1cn(CCCOC(=O)CCCCCCCCC(=O)OCCCn2cc(C(=O)NC(=O)OCCCC)c(=O)n(C)c2=O)c(=O)n(C)c1=O`, the growth inhibition was 14.3%. The result for `CCC(Nc1nncs1)Nc1nncs1` reads 2.95%; that for `C=C(Cl)C(=O)O`, -25.4%; that for `CC1CCCC(C)C1CO` (stereo not given), -17.8%.

Regarding `CC(=O)OCc1cc(=O)n2c([nH]c3ccccc32)c1C#N`, the growth inhibition is -26.3%. In the case of `Cc1ccnc(NCc2ccccn2)c1`, the growth inhibition is 1.3%.

In the case of `Cc1ccc(S(=O)(=O)N=Nc2c(O)[nH]c3c(Cl)cc(Cl)cc23)cc1`, the growth inhibition is -22.4%. Under `COc1ccc(/C=C/C2=CC(=O)CC(c3ccc(OC)c(OC)c3)C2)cc1OC` (stereo not given) stands 31.2%; under `O=Cc1ccc(-c2cccc([N+](=O)[O-])c2)s1`, 6.1%; under `COCC(N=CN1CCCc2ccccc2[C@@H]1CCCCl)C(C)(C)C` (stereo not given in full), 19.9%. Under `Cc1ccc2[nH]c(=O)cc(C)c2c1` stands 8.15%; under `COc1ccc(-c2nnc(CCCCCCCCc3nnc(-c4ccc(OC)cc4)n3N)n2N)cc1`, -2.7%. The result for `CCCCC1CCC2CCCCC2C1` (stereo not given) reads -11.2%; that for `COc1cc(/C=C2\CCC(CN(C)C)C2=O)ccc1OC(=O)c1ccccc1` (stereo not given), 85.2% (active).

Regarding `CCOC(=O)/C(C#N)=C/Nc1[nH]c(=O)c(C#N)c(-c2ccc(Cl)cc2)c1SC`, the growth inhibition is 2.1%. The result for `CC(=O)C1=CN(Cc2ccccc2)C(O)CC1C(N)=O` (stereo not given) reads 16.1%; that for `CCN(CC)CCNc1ccc(C)c2sc3ccc(N)cc3c(=O)c12`, -0.35%. The result for `CN(C)c1nc(=O)c2c(ccc3ccccc32)o1` reads 0.55%.

For the compound `CCCCCC(Nc1nncs1)Nc1nncs1`, the growth inhibition was 8.4%.

As for `Cc1cc(=O)n(-c2ccc(-c3ccc(-n4c(C)c(C(=O)O)c(C)cc4=O)cc3)cc2)c(C)c1C(=O)O`, the growth inhibition is -2.4%. The result for `CC[N+](CC)(CC)CCCC[P+](CC)(CC)CC` reads 10.2%; that for `COc1ccc(-n2c(N)c(C#N)c(C#N)c2-c2cccc([N+](=O)[O-])c2)cc1`, -18.9%. The result for `Nc1ccc2cn[nH]c2c1` reads 5.8%. Regarding `C=CCC(NC(=O)OC(C)(C)C)C(=O)NC(CCC(=O)OCc1ccc([N+](=O)[O-])cc1)C(N)=O` (stereo not given) (Boc-[AllylGly]-Glu(ONb)-NH2; configuration not given here), the growth inhibition was -2.35%. The result for `CC1(n2[nH]c(=O)n(-c3ccccc3)c2=O)Cn2c(=O)n(-c3ccccc3)c(=O)n2-c2ccccc21` (stereo not given) reads -5.2%; that for `COC1OC(=O)c2ccccc21` (stereo not given), -2.45%; that for `CCN(CC)CCN(Cc1ccccc1)C(=S)NC(=O)c1ccccc1`, 7.35%.
